From PubChem BioAssay
Bead autofluor: flagged as autofluorescent in microsphere protease counterscreen | compound autofluorescence counterscreen, microsphere flow cytometry; stronger effect = higher value | fluorescence intensity (concentration not given with the values) | hit rate 3.1% among 360,000 | AID 624483; in the data active = fluorescence intensity above about 16000; inconclusive = no clear call, values can overlap the other calls
MazF activator: increases E. coli MazEF RNase cleavage of RNA; hit rate 0.32% among 350,000; P0AE70; activation, % at 20 µM; AID 504720; FAM/BHQ RNA-DNA oligo cleavage fluorescence, 5 h; in the data active = activation above about 50%
BoNT F protease: inhibitors of Botulinum neurotoxin F light chain protease. Multiplex microsphere protease cleavage assay, flow cytometry. AID 588497. inhibition, % at 10 µM. hit rate 0.22% among 360,000; in the data active = inhibition above about 35%, passing the limit was not always enough; inconclusive = no clear call, values can overlap the other calls; also: plate controls were buffer without enzyme for full effect and enzyme alone for no effect
Anthrax LF inh2: blocks Bacillus anthracis lethal factor protease | P15917 | hit rate 0.12% among 360,000 | inhibition, % at 10 µM | AID 588501 | multiplex microsphere protease cleavage assay, LF; also: plate controls were buffer without enzyme for full effect and enzyme alone for no effect
Target sequence (P15917 whole entry, looked up): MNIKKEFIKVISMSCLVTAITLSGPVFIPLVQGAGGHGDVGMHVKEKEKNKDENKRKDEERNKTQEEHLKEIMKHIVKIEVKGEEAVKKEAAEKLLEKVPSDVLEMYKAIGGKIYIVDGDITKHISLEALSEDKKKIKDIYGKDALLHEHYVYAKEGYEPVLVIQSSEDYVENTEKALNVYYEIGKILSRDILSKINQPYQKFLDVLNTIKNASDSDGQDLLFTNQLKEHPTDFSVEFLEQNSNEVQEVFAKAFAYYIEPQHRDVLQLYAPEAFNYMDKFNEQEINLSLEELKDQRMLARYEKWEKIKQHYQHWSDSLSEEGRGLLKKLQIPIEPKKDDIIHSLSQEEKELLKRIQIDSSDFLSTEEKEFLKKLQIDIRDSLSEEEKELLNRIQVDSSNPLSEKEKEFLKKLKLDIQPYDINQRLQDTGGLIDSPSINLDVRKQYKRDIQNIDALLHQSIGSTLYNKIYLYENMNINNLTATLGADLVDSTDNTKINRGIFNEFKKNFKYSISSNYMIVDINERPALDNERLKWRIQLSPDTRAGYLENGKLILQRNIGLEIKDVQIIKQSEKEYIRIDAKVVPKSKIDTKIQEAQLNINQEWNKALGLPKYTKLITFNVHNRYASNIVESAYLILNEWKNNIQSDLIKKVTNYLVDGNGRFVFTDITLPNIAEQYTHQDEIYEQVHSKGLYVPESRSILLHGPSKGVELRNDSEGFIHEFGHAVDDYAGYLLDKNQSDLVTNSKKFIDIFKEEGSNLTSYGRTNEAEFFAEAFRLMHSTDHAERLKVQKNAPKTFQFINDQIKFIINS
VHR inh abs: DUSP3 (human) phosphatase inhibition; recombinant VHR phosphatase, pNPP absorbance; P51452; inhibition, % at 13.3 µM; AID 1654; hit rate 0.52% among 290,000; in the data active = inhibition above about 50%
BoNT-A LC inh2: inhibitors of Botulinum neurotoxin A light chain protease; hit rate 0.17% among 360,000; inhibition, % at 10 µM; multiplex microsphere protease substrate cleavage, flow cytometry; AID 588499; also: plate controls were buffer without enzyme for full effect and enzyme alone for no effect
Active calls of the source: *. In the library only some 4% were active in any assay of this set; here they are far more common. Rule as the data show it, unless noted: active = inhibition above about 30%; inconclusive = no clear call, values can overlap the other calls; inactive = below that.

What do the screens show for `COc1ccc(CCNC(=O)Cn2cnc3c(cnn3-c3ccccc3Cl)c2=O)cc1OC`?
Bead autofluor: 21068*; MazF activator: 3; BoNT F protease: 4; Anthrax LF inh2: -1; VHR inh abs: 22; BoNT-A LC inh2: 3

What do the screens show for `CCOCCCn1c(=N)c(C(=O)NCCN2CCOCC2)cc2c(=O)n3cccc(C)c3nc21`?
Bead autofluor: 22990*; MazF activator: 6; BoNT F protease: -2; Anthrax LF inh2: 0; BoNT-A LC inh2: -1

How did O=C(CN1C(=O)NC2(CCCCCC2)C1=O)N1CCCCC1 do in these assays?
Bead autofluor: 4059; MazF activator: -14; BoNT F protease: -7; Anthrax LF inh2: 2; BoNT-A LC inh2: -1

Results for CCC(C)Nc1c2c(nc3c(-c4ccccc4)c(C)nn13)CCC2 (centres undefined) ?
Bead autofluor: 22116*; MazF activator: 2; BoNT F protease: -8; Anthrax LF inh2: -3; VHR inh abs: 41; BoNT-A LC inh2: -6

What do the screens show for `CC(C)C(=O)Nc1nnn(C)n1`?
Bead autofluor: 22504*; MazF activator: -1; BoNT F protease: 1; Anthrax LF inh2: -2; VHR inh abs: 8; BoNT-A LC inh2: 1

What do the screens show for `NS(=O)(=O)c1ccc(NC(=S)Nc2ccc(OCc3ccccc3)cc2)cc1`?
Bead autofluor: 4131; MazF activator: -5; BoNT F protease: 0; Anthrax LF inh2: -2; VHR inh abs: 0; BoNT-A LC inh2: -1

What do the screens show for `Cc1nn(CC#N)c(=O)n1-c1ccccc1`?
Bead autofluor: 4673; MazF activator: -10; BoNT F protease: -20; Anthrax LF inh2: 4; VHR inh abs: -6; BoNT-A LC inh2: 0

How did COc1ccccc1N1CCN(C(c2cc3ccc(C)cc3[nH]c2=O)c2nnnn2C2CCCC2)CC1 (centres undefined) do in these assays?
Bead autofluor: 14791; MazF activator: -2; BoNT F protease: 5; Anthrax LF inh2: -8; VHR inh abs: 18; BoNT-A LC inh2: 4

How did CC(=O)[C@@H]1[C@@H](C(=O)c2ccccc2)[C@]2(C(=O)Nc3ccccc32)[C@H]2C=Cc3cc(F)ccc3N12 do in these assays?
Bead autofluor: 3170; MazF activator: 10; BoNT F protease: -9; Anthrax LF inh2: 2; VHR inh abs: -8; BoNT-A LC inh2: 4

Results for CCN1CCN(C(=O)c2cn(CCOC)c(=O)c3c2c2ccccc2n3C)CC1 ?
Bead autofluor: 21067*; MazF activator: 4; BoNT F protease: 5; Anthrax LF inh2: -8; VHR inh abs: -4; BoNT-A LC inh2: 4

How did CCn1c(=O)c(C(=O)NCc2ccccc2)c(O)c2ccccc21 do in these assays?
Bead autofluor: 3293; MazF activator: -13; BoNT F protease: 7; Anthrax LF inh2: 48*; VHR inh abs: -3; BoNT-A LC inh2: -1

How did C=CCn1c(-c2cccn(Cc3ccccc3)c2=O)n[nH]c1=S do in these assays?
Bead autofluor: 21465*; MazF activator: 1; BoNT F protease: -6; Anthrax LF inh2: -3; VHR inh abs: 23; BoNT-A LC inh2: -6

What do the screens show for `COc1cccc(CN2CCN(c3ccc(F)cc3)CC2)c1OC`?
Bead autofluor: 3652; MazF activator: 8; BoNT F protease: 8; Anthrax LF inh2: -1; BoNT-A LC inh2: 0

Results for CCn1c(CCNC(=O)c2cccs2)nnc1SCC(=O)NC1CCCCC1 ?
Bead autofluor: 21522*; MazF activator: -3; BoNT F protease: 4; Anthrax LF inh2: -7; VHR inh abs: 2; BoNT-A LC inh2: inconclusive

How did C=CCN1C(=O)C2C3C=CC(C2C1=O)C1C2C(=O)N(CC=C)C(=O)C2C31 (centres undefined) do in these assays?
Bead autofluor: 4619; MazF activator: -17; BoNT F protease: -2; Anthrax LF inh2: -6; VHR inh abs: 5; BoNT-A LC inh2: 0

How did C#CCSc1nc(-c2ccccc2)cc(C(F)(F)F)c1C#N do in these assays?
Bead autofluor: 3973; MazF activator: -37; BoNT F protease: 6; Anthrax LF inh2: 4; VHR inh abs: -18; BoNT-A LC inh2: 1

Results for c1ccc(Nc2nc(N3CCCC3)nc(N3CCCC3)n2)cc1 ?
Bead autofluor: 20430*; MazF activator: -3; BoNT F protease: -1; Anthrax LF inh2: -5; VHR inh abs: 32; BoNT-A LC inh2: 1

What do the screens show for `CC(C)(C)S(=O)(=O)c1cnc2c(-c3ccc(Cl)cc3)cnn2c1N`?
Bead autofluor: 5860; MazF activator: -30; BoNT F protease: -7; Anthrax LF inh2: 1; VHR inh abs: 34; BoNT-A LC inh2: 0

How did Cc1[nH]c(=O)[nH]c(=O)c1NC(=O)c1cccs1 do in these assays?
Bead autofluor: 21903*; MazF activator: 7; BoNT F protease: 2; Anthrax LF inh2: -6; VHR inh abs: 11; BoNT-A LC inh2: 2
